# High-throughput results deposited in PubChem by several laboratories.
# PfHsp90 yeast 2: growth inhibition of PfHsp90-expressing yeast, primary screen, antimalarial PfHsp90 inhibitor project, S. cerevisiae, BacTiter-Glo luminescence, single point, set 2 | BacTiter-Glo ATP, 48 h; yeast lacking PDR1 and PDR3 efflux regulators | actives 0.32% (n = 310,000) | inhibition, % at 9.4 µM;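 active = every replicate shows inhibition above about 80%, whatever the replicate mean, limit read from the data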
# tim10-1 inh: growth inhibitors of tim10-1 mutant yeast, primary screen, luminescence, uHTS. S. cerevisiae tim10-1 ts strain growth, BacTiter-Glo, 24 h. inhibition, % at 20 µM. actives 2.2% (n = 330,000). AID 463190, 2010;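 active = inhibition of at least 40%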;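 note: mutant grown at 25 °C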
# V-ATPase pHluor: regulators of yeast V-ATPase proton pumping, primary screen, pHLuorin cytosolic pH fluorescence; S. cerevisiae; AID 504577, 2011; response, % at 10 µM; actives 0.37% (n = 350,000); in the data active = response mostly above about 7.3%, no sharp cut-off; inactive = mostly below about 5.4%; note: actives read high
# TIM10 inh: growth inhibitors of isogenic TIM10 control yeast, primary screen, counter-screen for tim10-1 yeast inhibitor project, luminescence, uHTS | S. cerevisiae TIM10 strain growth, BacTiter-Glo luminescence, 24 h | inhibition, % at 10 µM | actives 1.4% (n = 330,000);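 active = inhibition of 40% or more at the single tested concentration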;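 note: wild-type TIM10 isogenic control strain grown at permissive 25 °C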
# tim23-1 inh: growth inhibitors of tim23-1 mutant yeast, primary screen, luminescence, uHTS. S. cerevisiae tim23-1 growth, BacTiter-Glo luminescence, 24 h. inhibition, % at 20 µM. actives 1.3% (n = 330,000). AID 463212, 2010;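 active = growth inhibition of the mutant yeast at or above 50%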;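 note: temperature-sensitive mutant grown at 25 °C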
# tim10-1 conf: growth inhibitors of tim10-1 mutant yeast, confirmation, single concentration, luminescence, S. cerevisiae; S. cerevisiae tim10-1 ts strain growth, BacTiter-Glo, 24 h; inhibition, % at 20 µM; AID 463213, 2010; actives 56% (n = 7,400); shares compounds with tim10-1 inh;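 active = inhibition of yeast growth at or above a set limit in either of two repeat tests at 20 µM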;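 note: tim10-1 mutant grown at permissive 25 °C to find synthetic lethal compounds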
# tim10 confirm: growth inhibitors of wild-type TIM10 yeast, confirmation, counter-screen for tim10-1 synthetic lethality project, single concentration, luminescence, S. cerevisiae; S. cerevisiae tim10 strain growth, BacTiter-Glo luminescence, 24 h; inhibition, % at 10 µM; shares compounds with TIM10 inh; actives 63% (n = 4,600);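 active = inhibition of yeast growth at or above a set limit in either of two replicates at 10 µM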; note: this counterscreen used the strain with wild-type TIM10
# tim23-1 conf: tim23-1 mutant yeast growth inhibitors, confirmation, luminescence, single concentration. AID 463218, 2010. S. cerevisiae tim23-1 growth, BacTiter-Glo luminescence, 24 h. inhibition, % at 20 µM. shares compounds with tim23-1 inh. actives 83% (n = 4,400);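 active = inhibition above about 39% in either of two replicate wells at 20 µM, limit read from the data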;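 note: temperature-sensitive tim23-1 mutant grown at 25 °C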
# Numbers stand for hits; – = inactive; · = not tested or not shown; + = active, no number. Sampled rows, rich in hits. Any-hit rate of the full collection: about 3.7%.
SMILES,PfHsp90 yeast 2,tim10-1 inh,V-ATPase pHluor,TIM10 inh,tim23-1 inh,tim10-1 conf,tim10 confirm,tim23-1 conf
CC1=C(CC(=O)c2ccccc2)C(=O)c2ccccc2C1=O,·,48,–,–,64,42,·,69
O=c1cc(-c2ccccc2)cc(-c2ccccc2)n1O,+,47,–,–,80,–,·,68
CNC(=S)/N=C/NOCc1c(Cl)cccc1Cl,–,63,–,53,54,55,54,60
O=C(c1ccc(CS(=O)c2cccc(Cl)c2)o1)N1CCN(C2CCCCC2)CC1 (configuration not stated),–,–,–,–,–,·,·,·
CCCC(=O)Nc1ccc(Sc2ccc([N+](=O)[O-])cc2)cc1,–,42,–,55,51,–,41,43
CCc1oc2ccccc2c1C(=O)CCN1CCCCC1,–,–,–,57,52,·,41,–
O=C(NC(=S)Nc1ccccc1N1CCOCC1)c1ccccc1F,–,52,–,–,57,44,·,55
O=C(C1CC1)N1CCC(C(O)(c2ccccc2)c2ccccc2)CC1,–,–,–,–,–,·,·,·
COc1ccc(S(=O)(=O)NCc2ccccn2)c(C)c1C,–,–,–,–,–,·,·,·
CN(C)c1ccc(/C=N/NC(=O)CCCO)cc1,–,–,–,–,–,·,·,·
O=C(Nc1cccc(S(=O)(=O)N2CCOCC2)c1)C1CCCN(C(=O)c2ccc(Cl)cc2)C1 (configuration not stated),–,–,–,–,–,·,·,·
CC1CCCCC1NC(=O)/C(C#N)=C/c1ccc(F)c(F)c1 (configuration not stated),–,48,–,59,54,59,70,46
O=C(NCCc1ccccc1)C(c1cccs1)N(C(=O)CCl)c1ccc(Cl)cc1 (configuration not stated),–,55,–,56,53,54,–,58
COC(=O)C1=C(C)NC(=S)NC1c1ccc(-c2cccc(Cl)c2)o1 (configuration not stated),–,50,–,53,52,39,–,49
COc1ccccc1C(=O)COC(=O)Cn1[nH]c(=O)c2ccccc2c1=O,–,–,–,–,–,·,·,·
Oc1ccccc1CN1CCC(C(O)(c2ccccc2)c2ccccc2)CC1,–,43,–,51,–,36,41,·
NC(=O)c1cc(Cc2ccccc2)sc1NC(=O)c1ccco1,–,50,–,40,60,48,–,73
CCOC(=O)c1ccc(NC(=O)Nc2ncc(Cl)cc2Cl)cc1,·,70,·,76,56,78,76,69
COc1ccc(S(=O)(=O)N(C)CC(=O)NCCN2CCOCC2)cc1Cl,–,–,–,–,–,·,·,·
Cc1ccc(/C=C/C(=O)O)cc1S(=O)(=O)NC1CCS(=O)(=O)C1 (configuration not stated),–,–,–,–,–,·,·,·
CCCc1ccc(/C=C2\C(=O)c3ccccc3C(O)=C2C(=O)OCC)cc1,·,66,·,45,52,66,48,57
Cc1cc(N)n2ncc(-c3ccc(Cl)cc3)c2n1,–,53,–,–,71,41,·,21
O=C(Nc1nnc(Cc2ccccc2)s1)c1ccco1,–,50,–,–,54,29,·,43
N#Cc1c(N2CCCC2)nc(N)c2c(N)nc(N3CCCC3)cc12,–,60,–,43,81,54,31,89
CCOC(=O)c1c(C)oc2c1C(=O)c1ccccc1C2=O,–,72,–,73,79,74,64,94
SMILES,PfHsp90 yeast 2,tim10-1 inh,V-ATPase pHluor,TIM10 inh,tim23-1 inh,tim10-1 conf,tim10 confirm,tim23-1 conf
CN(Cc1ccc(Cl)s1)C(=O)CNC(=O)CNC(=O)c1ccc(Cl)cc1Cl,–,–,–,–,–,·,·,·
NC(=O)SCC(=O)Nc1ccc(Cl)c(Cl)c1,–,70.9,–,–,79.8,31.0,·,76.3
NC(=NC(=O)c1ccc(OCC(F)(F)F)nc1)c1ccc(Cl)cc1,–,67.6,–,–,55.9,48.1,·,42.5
CCN1C(=O)/C(=C2/C(=O)N3c4c(cc(OC(C)=O)cc42)C(C)=CC3(C)C)SC1=S,–,–,–,–,–,·,·,·
COc1ccc(Br)cc1C(=O)NC(=S)Nc1ccc(CN2CCOCC2)cc1,–,55,–,–,51,–,·,57
Cc1ccc(S(=O)(=O)c2c(C)nn(C(C)(C)C)c2OC(=O)c2ccc(Br)o2)cc1,–,50,–,42,70,37,35,49
N=c1c2c(-c3ccccc3)c(-c3ccccc3)n(Cc3ccco3)c2ncn1CCCn1ccnc1,–,·,–,·,·,·,·,·
CCOC(=O)C1=C(C)N=C2SC(C(=O)OC)=CC(=O)N2C1c1ccc(OC)cc1 (configuration not stated),–,69,–,71,75,78,75,60
CC(OC(=O)Cc1ccccc1F)C(=O)Nc1ccc(Cl)cn1 (configuration not stated),–,–,–,–,–,·,·,·
Fc1ccc(CNC(=S)Nc2cccc(Cl)c2)cc1,–,47.6,–,–,50.1,40.8,·,51.8
CC12CCC(C(=O)N(CSC(=S)N/N=C\c3ccccc3O)C1=O)C2(C)C (configuration not stated),–,47,–,44,66,–,38,57
CC(=O)Nc1ncc(Cc2cccc(Cl)c2)s1,–,–,–,–,–,·,·,·
CCN1C(=O)N/C(=C/c2ccc(C)o2)C1=O,–,–,–,–,–,·,·,·
O=C(CSCc1nc2ccccc2[nH]1)Nc1ccc2ccccc2c1,–,–,–,–,–,·,·,·
CCC(=O)NC1=C(C#N)C2(CCCC2)Cc2ccccc21,–,–,–,–,–,·,·,·
CCCOc1ccc(C(=O)NNC(=S)NC(=O)c2ccccc2[N+](=O)[O-])cc1,–,–,–,–,–,·,·,·
O=[N+]([O-])c1cncc([N+](=O)[O-])c1Nc1ccccc1Cl,–,51,–,–,57,43,·,69
